Where “and” joins values, the source holds several entries; their conditions need not be identical. Identical values can stand only once. Records with an inconclusive call do not appear. Calls of active or inactive are those of the source. Unless noted, calls come from the whole dose curve.

Assay [1] has as its target Androgen receptor (Homo sapiens) (UniProt P10275). The assay can be described thus: qHTS assay for small molecule agonists of androgen receptor signaling (AID 588515; active = well fitted curve in the direction sought with a large enough effect in the signal ratio, with a control signal flat; the % refers to the signal ratio; note: % is set by controls: 0 for no effect and ±100 for the full control effect). The following applies: AR-UAS-bla HEK293, beta-lactamase ratio, agonist 16 h; stronger effect = higher value. The procedure, abridged:
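Stimulation of an AR-responsive β-lactamase reporter in GripTite HEK293 cells was measured after 16 h compound exposure at 37 °C, via CCF4 fluorescence after 2 h RT. EC50 from Hill fits, normalized to R1881 at 30 nM.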
Background: Quantitative high-throughput screening tests each substance at several concentrations.

Assay [2] shares this target. Kind of assay: qHTS assay for small molecule antagonists of androgen receptor signaling (AID 588516; active = well fitted curve in the direction sought with a large enough effect in the signal ratio, with a control signal flat, not every such curve was filed as active; the % refers to the signal ratio; note: % is set by controls: 0 for no effect and ±100 for the full control effect). The following applies: AR-UAS-bla HEK293, beta-lactamase ratio, antagonist mode, 16 h; series mostly up to 76.8 µM. Summed up:
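HEK293 AR-UAS-bla cells, 10% dialyzed FBS medium; cpd titration + R1881 10 nM final, 16 h 37 C; CCF4 2 h RT; FRET ratio; IC50/efficacy via Hill fit.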

In assay [3] the target is Glucocorticoid receptor (Homo sapiens) (UniProt P04150). Kind of assay: qHTS assay for small molecule agonists of glucocorticoid receptor signaling (AID 588532; active = well fitted curve in the direction sought with a large enough effect in the signal ratio, with a control signal flat; the % refers to the signal ratio;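 note: 100% = dexamethasone at 0.1 µM and 0% = DMSO only wells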). Particulars: HeLa MMTV-bla, beta-lactamase ratio, agonist, 18 h; activation: stronger effect = higher value, percent of dexamethasone control, DMSO zero. The procedure, abridged: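 HeLa GRE-bla reporter cells; 18 h compound exposure at 37 C; 2 h CCF4 loading at room temperature; fluorescence at 460 and 530 nm; EC50 by Hill equation.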
Sequence of Glucocorticoid receptor (Homo sapiens) (P04150 whole entry, looked up): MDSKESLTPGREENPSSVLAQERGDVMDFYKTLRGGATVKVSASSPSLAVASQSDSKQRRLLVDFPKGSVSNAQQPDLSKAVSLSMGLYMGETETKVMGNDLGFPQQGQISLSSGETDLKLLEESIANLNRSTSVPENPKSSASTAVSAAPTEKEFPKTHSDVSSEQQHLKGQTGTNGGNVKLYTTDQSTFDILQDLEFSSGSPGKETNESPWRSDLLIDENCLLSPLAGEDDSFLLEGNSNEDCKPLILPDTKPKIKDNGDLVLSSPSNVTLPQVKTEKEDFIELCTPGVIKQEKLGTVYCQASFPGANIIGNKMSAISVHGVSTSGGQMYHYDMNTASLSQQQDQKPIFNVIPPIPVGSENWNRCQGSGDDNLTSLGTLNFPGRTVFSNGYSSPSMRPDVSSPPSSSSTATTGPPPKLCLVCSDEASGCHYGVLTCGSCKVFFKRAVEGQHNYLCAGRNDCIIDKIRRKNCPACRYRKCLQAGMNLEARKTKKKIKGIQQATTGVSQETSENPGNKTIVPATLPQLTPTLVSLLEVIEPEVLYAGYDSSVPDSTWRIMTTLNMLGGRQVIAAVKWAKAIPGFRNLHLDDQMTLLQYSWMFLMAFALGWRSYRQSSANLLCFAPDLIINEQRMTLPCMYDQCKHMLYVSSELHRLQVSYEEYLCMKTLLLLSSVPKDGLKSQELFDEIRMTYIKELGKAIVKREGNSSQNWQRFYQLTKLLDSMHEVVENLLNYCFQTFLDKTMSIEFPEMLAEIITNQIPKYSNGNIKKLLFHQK

Assay [4] deals with Vitamin D3 receptor (Homo sapiens) (UniProt P11473). The assay can be described thus: qHTS assay for small molecule antagonists of vitamin D receptor signaling (AID 588541).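 Note: receptor activated by calcitriol during compound treatment; % is set by controls: 0 for no effect and ±100 for the full control effect.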 The following applies: HEK293T VDR-UAS-bla, beta-lactamase ratio, antagonist mode; series mostly up to 76.7 µM. The procedure, abridged: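 VDR-UAS-bla HEK293T cells in 2% charcoal-stripped FBS were stimulated with 1-alpha,25-dihydroxyvitamin D3 (3 nM final) plus compound for 16 h at 37 C. The beta-lactamase CCF4 readout was normalized to 50 nM agonist and DMSO, and Hill fits gave IC50.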
Sequence of Vitamin D3 receptor (Homo sapiens) (P11473 whole entry, looked up): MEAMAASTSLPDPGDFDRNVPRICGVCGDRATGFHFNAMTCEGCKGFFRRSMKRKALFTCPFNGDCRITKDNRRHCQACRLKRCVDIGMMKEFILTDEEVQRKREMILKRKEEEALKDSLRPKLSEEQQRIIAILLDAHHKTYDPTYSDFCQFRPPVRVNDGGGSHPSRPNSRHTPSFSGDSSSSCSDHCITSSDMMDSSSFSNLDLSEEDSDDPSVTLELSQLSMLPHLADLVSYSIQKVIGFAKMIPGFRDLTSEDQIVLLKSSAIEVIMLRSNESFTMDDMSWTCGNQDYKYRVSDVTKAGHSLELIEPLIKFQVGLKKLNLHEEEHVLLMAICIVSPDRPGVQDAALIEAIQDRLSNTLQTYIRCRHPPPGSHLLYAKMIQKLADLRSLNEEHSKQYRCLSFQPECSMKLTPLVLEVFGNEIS

Assay [5] concerns the target Estrogen receptor (Homo sapiens) (UniProt P03372). Kind of assay: qHTS assay for small molecule agonists of estrogen receptor alpha signaling (AID 588514).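 Note: 0% = vehicle only and 100% = reference agonist; nearly all actives have a fitted effect of over 70% in size.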 Particulars: ER-alpha-UAS-bla HEK293, beta-lactamase ratio, 18 h; series mostly up to 76.8 µM. Summed up:
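Read-out: CCF4 fluorescence from a beta-lactamase reporter in ER-alpha-UAS-bla HEK 293 cells after 18 hrs of compound exposure at 37 C. Normalized to 20 nM 17-beta-estradiol (100%) and DMSO (0%).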

Assay [6] deals with Peroxisome proliferator-activated receptor gamma (Homo sapiens) (UniProt P37231). The assay can be described thus: qHTS assay for small molecule antagonists of peroxisome proliferator-activated receptor gamma signaling (AID 588537; active = well fitted inhibition curve with a large enough effect in the signal ratio, with a control signal flat, not every such curve was filed as active; the % refers to the signal ratio;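 note: reporter cells co-stimulated with 50 nM rosiglitazone agonist during compound treatment; % of control where 0% means no effect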). The following applies: HEK293 PPARg-UAS-bla, beta-lactamase ratio, antagonist mode; series mostly up to 76.8 µM. The procedure, abridged:
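Read-out: CCF4 fluorescence (ex 405, em 460/530 nm) after 2 h at RT. Cells were HEK293 carrying a UAS-bla reporter and treated 16 h at 37 C with compound plus rosiglitazone (50 nM final). Normalized to rosiglitazone and DMSO.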

Assay [7] can be described thus: qHTS assay for small molecule agonists of retinoid X receptor alpha signaling (AID 588544). The following applies: HEK293T RXRa-UAS-bla, beta-lactamase reporter, 18 h; 530 nm emission.
The nature of assay [8]: qHTS assay for small molecule activators of the nuclear factor-kappa B (NF-kB) signaling pathway (AID 651749; active = well fitted activation curve with a large enough effect in the signal ratio; the % refers to the signal ratio; note: % of control where 0% means no effect). The following applies: NF-kB-bla ME-180 cells, beta-lactamase FRET ratio, 16 h; activation: stronger effect = higher value. The procedure, abridged: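 NF-kB-bla ME-180 cells, 2,000/well; 23 nL compound or DMSO pinned; 16 hr, 37C/5% CO2; beta-lactamase FRET read-out.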
A short description of assay [9]: qHTS assay for small molecule activators of the human pregnane X receptor (PXR) signaling pathway (AID 720659; call rule not given here; note: 0% is about no effect). Particulars: DPX-2 HepG2 CYP3A4-luciferase, 24 h; series mostly up to 92.3 µM.
In assay [10] the target is Tumor necrosis factor (Homo sapiens) (UniProt P01375). Kind of assay: qHTS assay to identify small molecules that stimulate Tumor Necrosis Factor-alpha (TNF-alpha) secretion (AID 651757; active = well fitted curve in the direction sought with a large enough effect in the signal ratio; the % refers to the signal ratio; note: potency is the fitted concentration of half-maximal effect). The following applies: Human cells, HTRF 665/615 ratio; series mostly up to 92.2 µM. Summed up: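 THP-1 cells, 3000/well; compound 17 hrs, 37 C; add cryptate/XL665 anti-TNF-alpha antibody pair; 3 hr RT; TR-FRET (HTRF) read of secreted TNF-alpha. Quantitative HTS format.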
Sequence of Tumor necrosis factor (Homo sapiens) (P01375 whole entry, looked up): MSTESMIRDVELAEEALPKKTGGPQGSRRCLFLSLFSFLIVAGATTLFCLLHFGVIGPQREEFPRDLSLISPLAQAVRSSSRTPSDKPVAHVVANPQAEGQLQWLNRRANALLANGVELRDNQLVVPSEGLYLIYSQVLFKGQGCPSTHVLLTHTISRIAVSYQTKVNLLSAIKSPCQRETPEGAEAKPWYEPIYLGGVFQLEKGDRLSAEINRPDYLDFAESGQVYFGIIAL

Assay [11] has as its target Glucocorticoid receptor (Homo sapiens) (UniProt P04150). Kind of assay: qHTS assay for small molecule antagonists of glucocorticoid receptor signaling (AID 588533; active = well fitted inhibition curve with a large enough effect in the signal ratio, with a control signal flat, not every such curve was filed as active; the % refers to the signal ratio; note: % is set by controls: 0 for no effect and ±100 for the full control effect). Particulars: HeLa MMTV-bla, GRE beta-lactamase ratio, antagonist mode, 18 h; series mostly up to 76.8 µM. The procedure, abridged: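 Antagonist-mode qHTS: compound titrations added to GRE-bla HeLa cells, then dexamethasone 2 nM final; 18 h, 37 C. CCF4 FRET fluorescence normalized to dexamethasone and DMSO; IC50 from Hill fit.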

Assay [12] concerns the target Peroxisome proliferator-activated receptor gamma (Homo sapiens) (UniProt P37231). The assay can be described thus: qHTS assay for small molecule agonists of peroxisome proliferator-activated receptor gamma signaling (AID 588536; active = well fitted curve in the direction sought with a large enough effect in the signal ratio, with a control signal flat, not every such curve was filed as active; the % refers to the signal ratio). The following applies: HEK293 PPARg-UAS-bla, beta-lactamase ratio, 16 h; series mostly up to 76.7 µM. Summed up: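 Beta-lactamase reporter read-out: CCF4 fluorescence (ex 405, em 460/530 nm) after 2 h at RT. HEK293 GeneBLAzer cells were treated for 16 h at 37 C. Hill fits gave EC50 and efficacy versus 2 uM rosiglitazone (100%) and DMSO (0%).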

Assay [13] in a line: qHTS assay for small molecule disruptors of the mitochondrial membrane potential - 1 hr assay (AID 651754). Note: potency is the fitted concentration of half-maximal effect; nearly all actives have a fitted effect of over 35% in size. Particulars: series mostly up to 92.2 µM. The procedure, abridged:
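Read-out: dye fluorescence at 490 nm ex/535 nm em (monomers) and 540 nm ex/590 nm em (aggregates) in HepG2 cells. Compound exposure 1 hr at 37C, followed by 30 min dye loading.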

Sequence of Androgen receptor (Homo sapiens) (P10275 whole entry, looked up): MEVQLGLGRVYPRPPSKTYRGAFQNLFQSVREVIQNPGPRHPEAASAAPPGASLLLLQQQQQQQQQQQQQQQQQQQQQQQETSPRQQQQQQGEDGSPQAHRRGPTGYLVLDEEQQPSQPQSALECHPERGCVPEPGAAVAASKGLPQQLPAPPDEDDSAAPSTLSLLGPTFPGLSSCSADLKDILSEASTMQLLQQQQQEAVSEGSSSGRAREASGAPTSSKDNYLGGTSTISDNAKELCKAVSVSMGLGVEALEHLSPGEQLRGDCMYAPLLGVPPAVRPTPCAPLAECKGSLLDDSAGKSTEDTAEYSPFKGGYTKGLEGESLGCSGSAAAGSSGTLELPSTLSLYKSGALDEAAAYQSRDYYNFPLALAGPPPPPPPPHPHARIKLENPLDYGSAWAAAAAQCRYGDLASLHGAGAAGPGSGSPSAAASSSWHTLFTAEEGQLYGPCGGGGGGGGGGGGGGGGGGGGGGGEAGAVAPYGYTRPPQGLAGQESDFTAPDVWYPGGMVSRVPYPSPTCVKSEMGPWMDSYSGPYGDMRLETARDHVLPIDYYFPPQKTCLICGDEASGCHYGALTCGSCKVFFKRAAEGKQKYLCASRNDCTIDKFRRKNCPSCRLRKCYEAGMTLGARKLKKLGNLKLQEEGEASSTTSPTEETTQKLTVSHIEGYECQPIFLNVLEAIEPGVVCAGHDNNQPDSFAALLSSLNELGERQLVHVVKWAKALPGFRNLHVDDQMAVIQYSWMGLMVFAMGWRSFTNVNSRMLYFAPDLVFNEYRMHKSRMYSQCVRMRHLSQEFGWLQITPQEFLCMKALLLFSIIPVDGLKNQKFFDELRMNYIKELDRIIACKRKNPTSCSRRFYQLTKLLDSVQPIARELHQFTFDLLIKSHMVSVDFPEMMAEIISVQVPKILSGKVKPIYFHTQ
Sequence of Peroxisome proliferator-activated receptor gamma (Homo sapiens) (P37231 whole entry, looked up): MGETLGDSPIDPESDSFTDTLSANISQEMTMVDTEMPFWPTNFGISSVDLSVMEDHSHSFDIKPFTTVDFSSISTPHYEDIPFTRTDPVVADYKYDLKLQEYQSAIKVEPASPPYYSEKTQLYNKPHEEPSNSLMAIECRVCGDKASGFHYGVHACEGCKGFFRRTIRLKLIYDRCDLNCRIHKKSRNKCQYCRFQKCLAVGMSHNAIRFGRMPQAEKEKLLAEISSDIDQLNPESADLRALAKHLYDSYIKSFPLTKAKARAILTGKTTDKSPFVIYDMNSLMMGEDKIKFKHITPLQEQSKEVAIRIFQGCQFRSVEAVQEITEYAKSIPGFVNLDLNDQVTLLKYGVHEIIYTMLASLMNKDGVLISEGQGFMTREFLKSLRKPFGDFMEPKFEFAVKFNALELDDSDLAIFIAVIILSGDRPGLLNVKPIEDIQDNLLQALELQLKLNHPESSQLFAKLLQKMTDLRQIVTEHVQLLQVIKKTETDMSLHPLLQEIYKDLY
Sequence of Estrogen receptor (Homo sapiens) (P03372 whole entry, looked up): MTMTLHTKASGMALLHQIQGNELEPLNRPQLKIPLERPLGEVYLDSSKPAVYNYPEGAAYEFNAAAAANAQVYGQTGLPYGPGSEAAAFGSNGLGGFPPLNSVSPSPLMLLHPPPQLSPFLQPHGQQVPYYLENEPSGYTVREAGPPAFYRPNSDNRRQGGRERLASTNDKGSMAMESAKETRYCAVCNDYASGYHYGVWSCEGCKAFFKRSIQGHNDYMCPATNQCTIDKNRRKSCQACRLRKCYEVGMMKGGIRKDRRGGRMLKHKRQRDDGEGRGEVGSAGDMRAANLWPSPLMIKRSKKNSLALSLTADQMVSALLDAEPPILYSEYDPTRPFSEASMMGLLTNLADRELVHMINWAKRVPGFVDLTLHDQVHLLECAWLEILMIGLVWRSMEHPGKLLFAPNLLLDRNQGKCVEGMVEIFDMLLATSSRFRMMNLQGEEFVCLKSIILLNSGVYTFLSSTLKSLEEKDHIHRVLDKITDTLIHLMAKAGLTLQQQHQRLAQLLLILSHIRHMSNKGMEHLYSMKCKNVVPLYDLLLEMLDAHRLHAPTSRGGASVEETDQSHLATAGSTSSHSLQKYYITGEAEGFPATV

On to `ClC1=C(Cl)[C@@]2(Cl)[C@H]3C[C@@H](Cl)[C@H](Cl)[C@H]3[C@@]1(Cl)C2(Cl)Cl`, for which the values for the activation in [1] and in assay [3] were -0.104% (inactive) and -9.73% (inactive), respectively. Also, the Potency result in [2] and in [4] was “inactive” each time.

`Cc1cc(Cl)ccc1O[C@H](C)C(=O)O`: the Potency result in assay [5] and in assay [6] was “inactive” throughout. Further, in assay [7], the max response is -13.3%. The activation in assay [8] was 0.599% (inactive). Besides, the compound was classed as inactive in assay [9].

In the case of `c1ccc2c(c1)c1cccc3ccc4cccc2c4c31`, in assay [1], the activation was 7.55% (inactive). The Potency in [10] is 29.8 µM (active).

Take `CCOP(=S)(OCC)SC(CCl)N1C(=O)c2ccccc2C1=O` (stereo unspecified): the activation in assay [1] was -16.4% (inactive); in [8], -1.92% (inactive). For the same compound, the Potency result in assay [2] was “inactive”.

Take `ClCc1ccccc1Cl`: the activation in assay [1] was 1.96% (inactive); in assay [3], -3.29% (inactive). Also, the Potency entry in assay [2], in assay [11], in assay [12], in assay [6] and in assay [4] was “inactive” throughout. In addition, the max response in assay [7] is -22.8%. Further, in assay [9], the call was inactive.

As to `O=C1C=CC(=O)c2ccccc21`, the activation in [1] is 0.338% (inactive); in assay [3], 0.432% (inactive); in [8], -1.33% (inactive). The Potency result in assay [11], in [12] and in assay [6] was “inactive” each time. The max response in assay [7] was found to be 12.1%. In assay [9], the outcome was inactive.

`CC(C)N1C(=O)N(c2ccccc2)CSC1=NC(C)(C)C`: the activation in assay [1] was -16.2% (inactive) and -14% (inactive); in assay [3], -1.49% (inactive) and -3.83% (inactive); in assay [8], 0.243% (inactive) and -2.38% (inactive). Also, the Potency result in assay [6] and in assay [4] was “inactive” in each case. Also, the max response in [7] is 15.4% and 12.1%.

With `N#CCNC(=O)c1cnccc1C(F)(F)F`, the activation is 4.4% (inactive) in assay [1] and 0.151% (inactive) in assay [3]. Further, the Potency entry in assay [2], in assay [11], in assay [12], in [6] and in assay [4] was “inactive” in each case. Further, in assay [9], the compound was classed as inactive.

For the compound `COC(C)(C)CCC[C@H](C)C/C=C/C(C)=C/C(=O)OC(C)C`, the values for the activation in assay [1] and in assay [8] were -8.45% (inactive) and 0.706% (inactive), respectively. Also, in [7], the max response turned out to be 10.5%.

With `O=[N+]([O-])c1ccc2ccc3cccc4ccc1c2c34`, the activation in [1] is -12% (inactive); in assay [3], -22% (inactive). In addition, in assay [6], the Potency entry was “inactive”. Further, the max response in assay [7] is 19.4%. For the same compound, in [9], the compound was called inactive.

Take `O=C(NC(=O)c1c(F)cccc1F)Nc1cc(Cl)c(OC(F)(F)C(F)C(F)(F)F)c(Cl)c1F` (stereo unspecified): the activation in assay [1] is -3.76% (inactive); in [8], 4.04% (inactive). The Potency entry in assay [2], in assay [12] and in [6] was “inactive” in each case. The max response in assay [7] was 23%.

In the case of `Cc1nn(-c2cc(NS(C)(=O)=O)c(Cl)cc2Cl)c(=O)n1C(F)F`, the activation in [1] was -3.3% (inactive). In addition, the Potency entry in assay [2], in assay [12], in assay [6] and in [4] was “inactive” throughout. In addition, in [7], the max response was found to be 10.2%.

`CCS(=O)(=O)c1cccnc1S(=O)(=O)NC(=O)Nc1nc(OC)cc(OC)n1`: the results for the activation in assay [3] and in assay [8] were -0.845% (inactive) and -1.37% (inactive), respectively. Moreover, the Potency entry in assay [11], in assay [12], in assay [6] and in assay [4] was “inactive” throughout.

Take `CC1(C)[C@H](C(=O)O[C@H](C#N)c2cccc(Oc3ccccc3)c2)[C@@H]1C=C(Br)Br`: the activation in [1] was -5.24% (inactive). Also, in [2], the Potency result was “inactive”. For the same compound, the max response in assay [7] is -14.7%.

Consider `COC(=O)c1c(C(F)F)nc(C(F)(F)F)c(C2=NCCS2)c1CC(C)C`, for which the activation in assay [1] was -1.74% (inactive); in assay [8], -2.57% (inactive). For the same compound, the Potency result in assay [2], in assay [12] and in [4] was “inactive” throughout.

As to `c1ccc2c(c1)[nH]c1ccccc12`, in assay [1], the activation is 0.372% (inactive). Besides, the Potency in assay [13] is 59.6 µM (active).

In the case of `N#Cc1cc(I)c(O)c(I)c1`, the activation in assay [1] was 6.03% (inactive); in [8], 1.07% (inactive). Further, the Potency entry in assay [2] and in [4] was “inactive” throughout. For the same compound, in assay [7], the max response came to 19.3%. Further, the result in [9] was inactive.

As to `COc1cc(OC)nc(NC(=O)NS(=O)(=O)c2cc(NC=O)ccc2C(=O)N(C)C)n1`, the values for the activation in [1] and in assay [3] were 1.85% (inactive) and -12.6% (inactive), respectively. In addition, the Potency entry in assay [2], in assay [11], in assay [12], in assay [6] and in assay [4] was “inactive” throughout. Besides, the max response in assay [7] was -3.56%. Also, the outcome in assay [9] was inactive.

Values taken from PubChem BioAssay (NCATS).
